This passage reports binding signal results from article PMC7862700, “An all-to-all approach to the identification of sequence-specific readers for epigenetic DNA modifications on cytosine”.

What all share (test): DAPPL (digital affinity profiling via proximity ligation, sequencing); 10 mM Tris-HCl pH 7.5, 50 mM NaCl, 1 mM DTT, 4% glycerol, room temperature, 30 min; GST-TFs on glutathione beads, 16-mer random dsDNA library, 0.1% formaldehyde crosslink after washing; high values mean tight binding
Common to all, as to details: protein: recombinant; tags: N-terminal GST; dsDNA, one strand shown

One test concerns the target T1, FLI1 (Homo sapiens, UniProt Q01543 1-452).
T1 sequence: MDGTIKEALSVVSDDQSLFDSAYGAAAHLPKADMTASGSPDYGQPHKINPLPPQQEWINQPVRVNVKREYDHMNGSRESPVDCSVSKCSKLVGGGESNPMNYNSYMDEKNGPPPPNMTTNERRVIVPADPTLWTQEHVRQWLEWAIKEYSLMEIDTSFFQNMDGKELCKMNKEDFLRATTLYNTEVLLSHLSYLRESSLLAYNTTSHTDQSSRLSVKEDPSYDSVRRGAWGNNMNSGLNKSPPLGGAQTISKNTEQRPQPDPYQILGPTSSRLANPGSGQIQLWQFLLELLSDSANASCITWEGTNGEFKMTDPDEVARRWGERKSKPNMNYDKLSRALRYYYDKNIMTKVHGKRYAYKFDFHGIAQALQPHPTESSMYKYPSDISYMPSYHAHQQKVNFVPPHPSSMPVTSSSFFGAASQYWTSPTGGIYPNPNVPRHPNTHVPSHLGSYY
An outline of the steps: (§1)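 Each value of binding signal is a hexamer's read frequency for a factor divided by the same hexamer's frequency in the tag-only sample. Barcoded, bead-captured GST fusions of human transcription factors made in yeast were pooled with that sample and incubated with 200 nmole of a random double-stranded 16-mer DNA library in Tris/NaCl/DTT/glycerol buffer at room temperature for 30 min. Washing, 0.1% formaldehyde crosslinking, proximity ligation, PCR and Illumina NextSeq500 sequencing followed.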

The target of another test is T2, ELK1 (Homo sapiens, UniProt P19419 1-428).
T2 sequence: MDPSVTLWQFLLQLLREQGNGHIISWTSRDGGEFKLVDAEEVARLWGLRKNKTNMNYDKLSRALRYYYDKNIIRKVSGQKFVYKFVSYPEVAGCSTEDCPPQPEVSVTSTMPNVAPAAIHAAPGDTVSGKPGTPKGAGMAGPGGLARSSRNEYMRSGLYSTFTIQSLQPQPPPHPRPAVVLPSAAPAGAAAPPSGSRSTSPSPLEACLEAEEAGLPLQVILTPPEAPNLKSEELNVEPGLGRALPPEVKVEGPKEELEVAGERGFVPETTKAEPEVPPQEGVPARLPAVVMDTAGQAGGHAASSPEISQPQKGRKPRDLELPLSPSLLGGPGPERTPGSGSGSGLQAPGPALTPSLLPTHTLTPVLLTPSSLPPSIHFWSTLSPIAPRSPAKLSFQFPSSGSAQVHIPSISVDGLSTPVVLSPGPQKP
Put shortly: as §1

A further test concerns the target T3, GABPA (Homo sapiens, UniProt Q06546 1-454).
T3 sequence: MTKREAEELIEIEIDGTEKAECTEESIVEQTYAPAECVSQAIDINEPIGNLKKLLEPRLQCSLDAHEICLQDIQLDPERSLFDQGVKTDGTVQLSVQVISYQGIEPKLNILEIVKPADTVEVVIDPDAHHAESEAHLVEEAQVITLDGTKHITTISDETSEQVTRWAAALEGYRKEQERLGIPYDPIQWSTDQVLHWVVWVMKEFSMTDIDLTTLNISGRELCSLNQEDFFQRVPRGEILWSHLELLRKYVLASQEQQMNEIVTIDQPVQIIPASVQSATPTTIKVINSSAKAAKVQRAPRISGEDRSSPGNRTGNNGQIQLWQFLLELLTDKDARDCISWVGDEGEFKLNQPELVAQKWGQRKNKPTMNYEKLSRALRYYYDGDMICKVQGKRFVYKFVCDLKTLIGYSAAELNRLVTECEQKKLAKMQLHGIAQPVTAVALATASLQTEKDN
Put shortly: as §1

The next test concerns the target T4, ERG (Homo sapiens, UniProt P11308 1-479).
T4 sequence: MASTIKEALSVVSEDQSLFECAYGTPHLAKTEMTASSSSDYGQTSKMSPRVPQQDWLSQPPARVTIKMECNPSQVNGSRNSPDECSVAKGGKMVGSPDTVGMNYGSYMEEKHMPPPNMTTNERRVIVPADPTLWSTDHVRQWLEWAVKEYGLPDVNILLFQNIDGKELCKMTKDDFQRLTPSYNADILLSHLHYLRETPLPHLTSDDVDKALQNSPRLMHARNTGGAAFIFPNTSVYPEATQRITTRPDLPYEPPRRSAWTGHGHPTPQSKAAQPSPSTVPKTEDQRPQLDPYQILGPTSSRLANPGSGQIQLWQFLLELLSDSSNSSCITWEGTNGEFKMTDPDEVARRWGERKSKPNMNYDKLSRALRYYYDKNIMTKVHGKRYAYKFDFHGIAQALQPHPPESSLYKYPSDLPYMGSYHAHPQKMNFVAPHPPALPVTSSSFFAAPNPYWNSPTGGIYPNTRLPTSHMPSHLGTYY
An outline of the steps: as §1

The target of a further test is ELF1 (Homo sapiens, UniProt P32519 1-619). Put shortly: as §1
Chain of ELF1 (P32519 whole entry): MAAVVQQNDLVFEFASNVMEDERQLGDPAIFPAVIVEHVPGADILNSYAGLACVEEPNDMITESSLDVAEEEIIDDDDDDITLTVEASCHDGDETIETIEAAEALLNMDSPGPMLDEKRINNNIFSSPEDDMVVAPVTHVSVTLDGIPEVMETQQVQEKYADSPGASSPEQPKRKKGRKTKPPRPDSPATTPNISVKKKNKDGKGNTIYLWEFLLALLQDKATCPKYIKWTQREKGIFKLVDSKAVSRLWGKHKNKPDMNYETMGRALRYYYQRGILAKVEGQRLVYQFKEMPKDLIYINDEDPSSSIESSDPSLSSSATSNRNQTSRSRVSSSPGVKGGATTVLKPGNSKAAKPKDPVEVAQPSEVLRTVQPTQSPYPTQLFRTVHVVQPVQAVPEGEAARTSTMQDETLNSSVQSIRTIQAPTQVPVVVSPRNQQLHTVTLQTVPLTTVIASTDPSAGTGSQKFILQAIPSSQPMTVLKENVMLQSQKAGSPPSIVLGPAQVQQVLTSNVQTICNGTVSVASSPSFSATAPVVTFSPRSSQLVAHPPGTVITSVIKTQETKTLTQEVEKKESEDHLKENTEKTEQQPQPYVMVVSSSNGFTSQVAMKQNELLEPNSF
The target in a further test is T5, EHF (Homo sapiens, UniProt Q9NZC4 1-300).
T5 sequence: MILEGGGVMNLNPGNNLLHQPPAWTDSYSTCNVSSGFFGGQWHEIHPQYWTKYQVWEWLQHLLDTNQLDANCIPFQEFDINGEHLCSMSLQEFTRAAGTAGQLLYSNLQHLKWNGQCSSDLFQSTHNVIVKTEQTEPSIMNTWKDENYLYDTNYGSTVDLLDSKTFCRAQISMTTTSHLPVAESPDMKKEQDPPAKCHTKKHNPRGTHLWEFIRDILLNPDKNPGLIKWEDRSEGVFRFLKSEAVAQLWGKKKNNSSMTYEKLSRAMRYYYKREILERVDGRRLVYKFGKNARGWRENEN
Put shortly:
as §1

The next test addresses SPI1 (Homo sapiens, UniProt P17947 1-270). An outline of the steps: as §1
In a further test the target is SPIB (Homo sapiens, UniProt Q01892 1-262). Put shortly:
as §1

The target of the next test is T6, ELK3 (Homo sapiens, UniProt P41970 1-407).
T6 sequence: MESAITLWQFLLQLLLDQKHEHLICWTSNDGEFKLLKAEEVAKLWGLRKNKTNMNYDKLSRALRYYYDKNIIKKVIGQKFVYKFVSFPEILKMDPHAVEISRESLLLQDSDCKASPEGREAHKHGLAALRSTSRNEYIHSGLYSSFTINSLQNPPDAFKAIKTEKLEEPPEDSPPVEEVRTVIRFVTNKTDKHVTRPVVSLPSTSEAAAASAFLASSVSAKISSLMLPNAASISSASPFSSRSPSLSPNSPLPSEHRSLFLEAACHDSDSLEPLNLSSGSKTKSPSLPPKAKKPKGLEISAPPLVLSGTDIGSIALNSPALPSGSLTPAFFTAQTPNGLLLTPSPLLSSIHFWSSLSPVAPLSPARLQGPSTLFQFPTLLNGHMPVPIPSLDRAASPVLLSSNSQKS
An outline of the steps: as §1

The next test addresses T7, FEV (Homo sapiens, UniProt Q99581 1-238).
T7 sequence: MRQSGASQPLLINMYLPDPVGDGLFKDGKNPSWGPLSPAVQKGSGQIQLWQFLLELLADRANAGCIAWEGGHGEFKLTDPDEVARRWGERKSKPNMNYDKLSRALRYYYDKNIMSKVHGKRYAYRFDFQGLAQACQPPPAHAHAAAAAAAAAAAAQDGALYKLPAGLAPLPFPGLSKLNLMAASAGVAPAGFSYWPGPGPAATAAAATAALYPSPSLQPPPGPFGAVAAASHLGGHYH
Put shortly: as §1

In another test the target is ETV5 (Homo sapiens, UniProt P41161 1-510). An outline of the steps: as §1
Chain of ETV5 (P41161 whole entry): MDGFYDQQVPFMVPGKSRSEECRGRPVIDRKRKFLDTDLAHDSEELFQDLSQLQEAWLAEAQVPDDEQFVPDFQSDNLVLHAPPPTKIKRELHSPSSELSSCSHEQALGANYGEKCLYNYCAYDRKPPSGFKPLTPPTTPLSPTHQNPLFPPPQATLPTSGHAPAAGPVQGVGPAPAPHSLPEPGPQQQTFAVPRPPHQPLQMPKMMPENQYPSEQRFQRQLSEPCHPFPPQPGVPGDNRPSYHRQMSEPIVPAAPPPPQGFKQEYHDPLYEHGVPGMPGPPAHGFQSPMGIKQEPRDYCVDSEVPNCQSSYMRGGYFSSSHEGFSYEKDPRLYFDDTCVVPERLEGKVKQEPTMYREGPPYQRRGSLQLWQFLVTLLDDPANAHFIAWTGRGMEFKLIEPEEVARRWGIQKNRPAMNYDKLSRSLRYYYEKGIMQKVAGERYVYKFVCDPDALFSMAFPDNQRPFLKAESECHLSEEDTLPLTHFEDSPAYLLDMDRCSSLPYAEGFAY
For a further test, the target named is T8, SPIC (Homo sapiens, UniProt Q8N5J4 1-248).
T8 sequence: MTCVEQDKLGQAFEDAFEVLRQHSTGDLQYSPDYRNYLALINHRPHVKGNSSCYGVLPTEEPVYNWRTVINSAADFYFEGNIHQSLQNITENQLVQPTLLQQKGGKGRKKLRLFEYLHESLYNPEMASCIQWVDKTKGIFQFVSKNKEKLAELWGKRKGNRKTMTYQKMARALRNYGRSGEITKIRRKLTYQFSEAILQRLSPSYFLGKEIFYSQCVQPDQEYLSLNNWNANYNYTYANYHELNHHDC
An outline of the steps: as §1

The next test concerns the target ELF4 (Homo sapiens, UniProt Q99607 1-663). An outline of the steps:
as §1

For the next test, the target named is T9, ELK4 (Homo sapiens, UniProt P28324-2 1-405).
T9 sequence: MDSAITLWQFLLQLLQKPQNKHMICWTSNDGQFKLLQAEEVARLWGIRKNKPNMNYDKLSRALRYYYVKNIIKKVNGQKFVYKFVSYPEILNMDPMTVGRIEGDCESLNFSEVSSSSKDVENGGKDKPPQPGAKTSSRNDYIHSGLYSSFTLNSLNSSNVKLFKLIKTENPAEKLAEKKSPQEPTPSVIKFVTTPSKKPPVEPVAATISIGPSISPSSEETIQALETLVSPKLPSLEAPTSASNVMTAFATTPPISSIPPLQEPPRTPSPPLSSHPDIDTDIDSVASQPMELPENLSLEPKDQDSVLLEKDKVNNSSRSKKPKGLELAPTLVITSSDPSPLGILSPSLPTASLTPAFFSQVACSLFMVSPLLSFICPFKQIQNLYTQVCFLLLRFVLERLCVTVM
An outline of the steps: as §1

The target of another test is T10, ETV2 (Homo sapiens, UniProt O00321 1-342).
T10 sequence: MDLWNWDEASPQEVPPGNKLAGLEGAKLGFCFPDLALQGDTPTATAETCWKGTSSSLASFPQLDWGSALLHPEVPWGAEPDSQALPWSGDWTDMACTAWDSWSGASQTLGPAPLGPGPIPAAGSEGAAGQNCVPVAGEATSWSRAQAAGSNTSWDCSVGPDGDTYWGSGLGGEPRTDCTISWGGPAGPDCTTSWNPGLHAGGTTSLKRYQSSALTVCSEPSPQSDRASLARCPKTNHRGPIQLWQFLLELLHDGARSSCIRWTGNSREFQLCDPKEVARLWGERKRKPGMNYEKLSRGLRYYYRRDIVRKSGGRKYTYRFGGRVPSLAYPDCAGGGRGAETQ
An outline of the steps: as §1

For another test, the target named is T11, ELF3 (Homo sapiens, UniProt P78545 1-371).
T11 sequence: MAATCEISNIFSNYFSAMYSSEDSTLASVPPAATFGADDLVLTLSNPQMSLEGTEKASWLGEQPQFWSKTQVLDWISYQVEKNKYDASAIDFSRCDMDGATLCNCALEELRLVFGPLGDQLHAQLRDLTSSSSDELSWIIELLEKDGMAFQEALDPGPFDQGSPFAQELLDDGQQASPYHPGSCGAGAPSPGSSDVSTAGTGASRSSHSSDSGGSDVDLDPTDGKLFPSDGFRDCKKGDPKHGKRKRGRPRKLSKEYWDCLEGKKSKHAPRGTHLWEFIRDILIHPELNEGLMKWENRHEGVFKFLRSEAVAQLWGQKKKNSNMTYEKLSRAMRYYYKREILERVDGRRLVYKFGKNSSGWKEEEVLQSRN
Put shortly: as §1

The target of the next test is ETV1 (Homo sapiens, UniProt P50549 1-477). An outline of the steps: as §1
Chain of ETV1 (P50549 whole entry): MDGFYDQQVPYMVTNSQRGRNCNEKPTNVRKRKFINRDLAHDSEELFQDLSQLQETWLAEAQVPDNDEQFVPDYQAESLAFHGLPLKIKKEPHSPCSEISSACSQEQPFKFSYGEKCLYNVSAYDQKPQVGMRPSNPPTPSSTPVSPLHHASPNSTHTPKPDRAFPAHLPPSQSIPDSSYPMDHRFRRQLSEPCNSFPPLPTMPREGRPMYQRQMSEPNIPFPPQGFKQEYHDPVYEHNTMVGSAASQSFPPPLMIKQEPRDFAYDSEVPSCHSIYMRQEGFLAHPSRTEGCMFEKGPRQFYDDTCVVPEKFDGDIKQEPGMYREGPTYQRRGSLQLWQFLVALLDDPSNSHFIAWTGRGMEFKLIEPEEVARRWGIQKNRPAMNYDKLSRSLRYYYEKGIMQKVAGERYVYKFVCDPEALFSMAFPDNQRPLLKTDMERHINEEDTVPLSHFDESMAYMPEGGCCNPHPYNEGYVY

Chain of SPIB (Q01892 whole entry): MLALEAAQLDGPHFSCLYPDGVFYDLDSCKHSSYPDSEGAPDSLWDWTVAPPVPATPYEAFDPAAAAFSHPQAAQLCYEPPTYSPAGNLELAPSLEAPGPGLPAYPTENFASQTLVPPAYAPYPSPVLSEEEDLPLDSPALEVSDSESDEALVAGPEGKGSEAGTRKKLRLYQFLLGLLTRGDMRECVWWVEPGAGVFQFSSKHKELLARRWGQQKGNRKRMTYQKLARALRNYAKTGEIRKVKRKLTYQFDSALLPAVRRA
Chain of ELF4 (Q99607 whole entry): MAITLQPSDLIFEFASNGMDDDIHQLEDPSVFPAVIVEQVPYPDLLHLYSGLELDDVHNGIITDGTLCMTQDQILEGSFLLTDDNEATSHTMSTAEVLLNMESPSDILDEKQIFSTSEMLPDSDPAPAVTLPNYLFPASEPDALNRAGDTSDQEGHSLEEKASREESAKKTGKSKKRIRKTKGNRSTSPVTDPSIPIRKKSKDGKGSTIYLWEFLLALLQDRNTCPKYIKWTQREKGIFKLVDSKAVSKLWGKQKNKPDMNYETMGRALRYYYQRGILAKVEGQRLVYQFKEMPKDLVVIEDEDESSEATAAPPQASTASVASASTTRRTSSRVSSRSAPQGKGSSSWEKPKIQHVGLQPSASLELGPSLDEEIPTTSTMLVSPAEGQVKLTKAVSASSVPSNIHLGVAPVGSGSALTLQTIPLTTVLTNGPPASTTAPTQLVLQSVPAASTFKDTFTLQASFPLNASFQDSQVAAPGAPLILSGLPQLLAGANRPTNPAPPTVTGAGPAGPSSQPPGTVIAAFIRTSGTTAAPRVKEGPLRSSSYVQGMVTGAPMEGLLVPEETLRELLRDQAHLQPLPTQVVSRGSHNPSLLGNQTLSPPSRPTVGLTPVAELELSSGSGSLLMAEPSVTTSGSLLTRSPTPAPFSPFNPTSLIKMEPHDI

For CTGCAC, the binding signal was 1.2 fold enrichment (6-mer frequency, TF over GST control) with FLI1; 1.29 fold enrichment (6-mer frequency, TF over GST control) in the test with ELK1; 1.12 fold enrichment (6-mer frequency, TF over GST control) with GABPA; 1.13 fold enrichment (6-mer frequency, TF over GST control) in the test with ERG; 1.21 fold enrichment (6-mer frequency, TF over GST control) in the test with ELF1; 1.3 fold enrichment (6-mer frequency, TF over GST control) with EHF. The binding signal with SPI1 is 1.19 fold enrichment (6-mer frequency, TF over GST control); with SPIB, 1.15 fold enrichment (6-mer frequency, TF over GST control); with ELK3 it was 1.12 fold enrichment (6-mer frequency, TF over GST control); in the test with FEV it was 1.22 fold enrichment (6-mer frequency, TF over GST control); with ETV5, 1.17 fold enrichment (6-mer frequency, TF over GST control); with SPIC, 1.32 fold enrichment (6-mer frequency, TF over GST control). The binding signal was 1.2 fold enrichment (6-mer frequency, TF over GST control) in the test with ELF4; 1.29 fold enrichment (6-mer frequency, TF over GST control) with ELK4; 1.24 fold enrichment (6-mer frequency, TF over GST control) with ETV2; 1.31 fold enrichment (6-mer frequency, TF over GST control) with ELF3; 1.13 fold enrichment (6-mer frequency, TF over GST control) with ETV1.

Regarding AGTACA, the binding signal with FLI1 was 1.13 fold enrichment (6-mer frequency, TF over GST control); with ELK1, 1.16 fold enrichment (6-mer frequency, TF over GST control); in the test with GABPA, 1.12 fold enrichment (6-mer frequency, TF over GST control); with ERG it was 1.19 fold enrichment (6-mer frequency, TF over GST control); with ELF1 it was 1.08 fold enrichment (6-mer frequency, TF over GST control); in the test with EHF, 1.13 fold enrichment (6-mer frequency, TF over GST control). For the same sequence, the binding signal is 1.17 fold enrichment (6-mer frequency, TF over GST control) in the test with SPI1; 1.07 fold enrichment (6-mer frequency, TF over GST control) in the test with SPIB; 1.31 fold enrichment (6-mer frequency, TF over GST control) with ELK3; 1.13 fold enrichment (6-mer frequency, TF over GST control) with FEV; 1.13 fold enrichment (6-mer frequency, TF over GST control) with ETV5; 1.07 fold enrichment (6-mer frequency, TF over GST control) with SPIC. In addition, the binding signal was 1.19 fold enrichment (6-mer frequency, TF over GST control) with ELF4; 1.07 fold enrichment (6-mer frequency, TF over GST control) with ELK4; 1.01 fold enrichment (6-mer frequency, TF over GST control) in the test with ETV2; 1.13 fold enrichment (6-mer frequency, TF over GST control) with ELF3; 1.11 fold enrichment (6-mer frequency, TF over GST control) in the test with ETV1.
